Test results published in the supplement of paper PMC13392028.
Whole data set: some 4,100 sequences, median “RBNS R-value (6-mer enrichment in protein-bound RNA vs input library)” near 0.99, cut for the highest 2% near 1.4. This is one part of a sample in which the highest values are shown more often than they occur.

System: PfIESI-1 RRM domain (Plasmodium falciparum ortholog aa 875-1232, GST fusion)
Assay: RBNS R-value (6-mer enrichment in protein-bound RNA vs input library) (ratio); higher = stronger binding preference; the methods of the paper give 50 / 100 / 500 nM protein instead
Experimental: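 RNA Bind-n-Seq: recombinant GST-tagged IESI-1 RRM domain was incubated at room temperature with a random 40-nt in vitro transcribed RNA library at 250, 500 or 1000 nM protein. Bound RNA was pulled down on glutathione beads and sequenced. R-value is the enrichment of each 6-mer in the bound RNA relative to the input library. Each 6-mer sits inside the random 40-mer context, not as an isolated oligo. Values are replicate 1 only.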

Sequence	RBNS R-value (protein concentration: 250 nM)	RBNS R-value (protein concentration: 500 nM)	RBNS R-value (protein concentration: 1000 nM)
GUGUCA	0.85	0.872	0.887
GCCCGG	1.38	1.2	1.31
UGACAU	1.14	1.14	1.12
GCACGG	1.02	0.986	1.05
UGAUGA	3.34	3.56	2.48
GUGAGA	1.02	1.08	1.1
CGUGAC	1	0.946	1
AUUCCG	1.2	1.14	1.16
UCGAGA	1.26	1.23	1.22
CGCGAU	1.17	1.15	1.13
AGAUUA	0.942	1.04	0.964
CAAAUC	0.911	0.973	0.983
CGAUGC	1.26	1.22	1.18
AAUUGU	0.865	0.926	0.948
CAUGCA	0.934	0.914	0.92
GAAUAC	0.992	1.04	0.993
CUUUUU	0.934	0.932	0.919
GGUCGG	0.934	0.838	0.968
CAUGAG	1.06	1.07	1.07
AUUGAG	1.07	1.1	1.04
CGAGAC	1.23	1.2	1.18
CAACUU	0.893	0.889	0.886
AACCCG	1.38	1.25	1.29
GAUUAA	1.24	1.42	1.2

Sequence	RBNS R-value (protein concentration: 250 nM)	RBNS R-value (protein concentration: 500 nM)	RBNS R-value (protein concentration: 1000 nM)
AAUGUU	0.827	0.922	0.9
CUCGUG	0.979	0.913	0.998
CUUUAU	0.759	0.733	0.732
CUCCAC	1.02	0.964	0.993
AGAGUG	1.09	1.09	1.05
CUUAGC	0.907	0.84	0.885
AACAGG	0.999	1.07	1.06
CCUGAG	1.47	1.26	1.34
AAUUCU	1.01	1.07	1.06
CCUUGU	0.991	0.946	0.954
CACCCA	1.42	1.26	1.31
GAGAAA	1.41	1.55	1.45
CUCGAG	1.38	1.28	1.27
UAGAAU	1.06	1.14	1.06
AGAAUA	1.03	1.18	1.1
GAUGUG	1.53	1.65	1.36
UUCGUU	0.853	0.817	0.9
AUGAUC	1.38	1.42	1.24
CGGGUC	1.03	0.928	1.06
UACAAA	0.828	0.904	0.843
GUGAAG	0.986	0.998	1.03
CCUCCG	1.07	1.01	1.07
UCUCGA	1.01	1	1.04
GAGAAU	1.43	1.5	1.37

Sequence	RBNS R-value (protein concentration: 250 nM)	RBNS R-value (protein concentration: 500 nM)	RBNS R-value (protein concentration: 1000 nM)
UUUGAA	0.988	1.05	1.05
GGCACC	1.38	1.2	1.29
CGAUGG	1.24	1.23	1.17
GUGAUU	1.83	2.01	1.61
GCGCGA	1.1	1.12	1.11
GGCUAG	1.05	1.01	1.03
CCCUGA	1.44	1.41	1.35
AUUGAU	2.21	2.4	1.85
UUUUGU	0.909	0.927	0.922
CCUUGA	1.46	1.37	1.32
ACCGAA	1.07	1.11	1.09
CGUGAU	1.56	1.62	1.39
GGGACU	1	0.984	1.02
GCAUGC	1.01	0.974	1
AUCUGA	1.24	1.3	1.19
AACGUG	0.922	0.984	0.974
AGUGAU	1.55	1.73	1.44
UCUAGU	0.878	0.906	0.899
AAAAAU	1.07	1.29	1.16
UGGCAU	1.09	1.07	1.06
UCCGAA	1.1	1.1	1.13
UUGAGU	1	1.04	1.02
GAUUUU	1.78	1.92	1.53
CUUAAG	0.818	0.849	0.846

Sequence	RBNS R-value (protein concentration: 250 nM)	RBNS R-value (protein concentration: 500 nM)	RBNS R-value (protein concentration: 1000 nM)
AAAAUA	0.851	1.05	0.927
UAUUUA	0.769	0.744	0.736
CCGGGU	1.19	1.08	1.17
UCCUUU	0.883	0.825	0.875
AUGAGC	1.14	1.16	1.1
GUGAUG	2.02	2.17	1.72
GUUGAU	1.71	1.81	1.51
GGUGAU	1.33	1.4	1.28
ACGAUC	0.952	0.918	0.959
AGAGAC	1.18	1.21	1.17
ACUUAC	0.815	0.767	0.76
GUCUUA	0.784	0.786	0.826
GUCCUC	0.918	0.874	0.925
UAUUGG	0.864	0.848	0.873
AACACA	0.942	1.02	0.978
AGUAGG	0.965	0.969	1.02
CAAUGA	1.34	1.41	1.24
ACCCGC	1.29	1.17	1.23
CAUAUA	0.762	0.733	0.715
CCUUGG	1.13	1.03	1.12
CCAACU	0.966	0.921	0.933
UAUGAA	0.854	0.932	0.895
GAUGUA	1.25	1.39	1.2
AGAUUC	1.19	1.22	1.17

Sequence	RBNS R-value (protein concentration: 250 nM)	RBNS R-value (protein concentration: 500 nM)	RBNS R-value (protein concentration: 1000 nM)
AGGAUA	0.981	1.03	1.01
UGUGAG	0.948	1	1.06
AAAGAU	1.06	1.19	1.11
AGAAAU	1.09	1.29	1.16
CUGAUU	2.52	2.66	1.97
CAUGUC	0.881	0.88	0.921
UGACAA	1.07	1.14	1.08
AGUCAA	0.859	0.93	0.933
UGUCAC	0.945	0.963	0.96
ACUGAU	1.89	2.06	1.65
GAUCGC	0.972	0.958	0.975
UUUGAU	2.39	2.62	1.95
CUCCUA	0.889	0.834	0.858
GCCGAG	1.23	1.16	1.2
GAAGAC	1.14	1.17	1.15
GGAUGA	1.23	1.25	1.17
ACGGGA	1.1	1.06	1.1
UGACCG	1.04	1.02	1.07
CGAGUC	1.09	1.04	1.06
CUGAAU	1.01	1.05	1.01
UGCGAC	1.06	1	1
AUUUGG	1.1	1.17	1.06
UGGAUU	0.95	0.939	0.974
ACACCC	1.53	1.28	1.33

Sequence	RBNS R-value (protein concentration: 250 nM)	RBNS R-value (protein concentration: 500 nM)	RBNS R-value (protein concentration: 1000 nM)
AUCCUA	0.949	0.898	0.9
UAUGAG	0.911	0.958	0.958
UGACAC	1.39	1.32	1.3
AAAUGC	0.994	1.07	1.05
CCAUGG	1.07	1.01	1.07
CUAUCU	0.826	0.759	0.772
GAUGAG	1.61	1.68	1.43
AUUAGU	0.821	0.901	0.849
AAUGCU	0.913	0.938	0.914
CUCAAC	0.907	0.891	0.925
CAUUGA	1.33	1.37	1.22
GCAUCC	1.14	1.06	1.11
GAAUGC	1.08	1.07	1.08
GUGAUC	1.06	1.1	1.06
CCUGAU	1.99	2.08	1.66
CCGAUU	1.34	1.3	1.23
UACCGG	0.983	0.914	0.955
CCCGAG	1.66	1.29	1.45
CCUCGA	1.12	1.08	1.11
AAUGUA	0.778	0.871	0.819
UCGGGU	0.945	0.901	1.01
CACCCG	1.67	1.33	1.41
GGGAAC	1.14	1.14	1.17
CCCAGU	1.09	1.03	1.06

Sequence	RBNS R-value (protein concentration: 250 nM)	RBNS R-value (protein concentration: 500 nM)	RBNS R-value (protein concentration: 1000 nM)
AAUUGA	1.37	1.52	1.31
ACCCCG	1.29	1.16	1.25
CCCUCG	1.05	0.973	1.06
CAGAGA	1.28	1.31	1.3
AUUCCA	1.24	1.23	1.22
GGCACU	1.11	1.03	1.07
UGUGAC	0.993	0.99	0.972
UACACG	0.894	0.857	0.867
GAGGCC	1.15	1.07	1.13
AGAUGU	1.06	1.13	1.05
AAUGAG	1.02	1.1	1.07
AAAAAC	1.13	1.3	1.2
AAUGAC	1.08	1.1	1.09
CAUUUU	0.932	0.925	0.962
UGAGAC	1.16	1.17	1.15
CAAUGC	0.943	0.936	0.955
CAUCAU	0.806	0.8	0.838
UAUGCG	0.899	0.892	0.894
GGCACA	1.05	1.05	1.04
UUGAGA	1.19	1.22	1.18
GAGCGU	0.994	0.96	0.986
AAGCGC	1.03	1.06	1.04
CCCAGA	1.39	1.32	1.3
CUGAUA	1.57	1.71	1.43

Sequence	RBNS R-value (protein concentration: 250 nM)	RBNS R-value (protein concentration: 500 nM)	RBNS R-value (protein concentration: 1000 nM)
GUAUCA	0.785	0.812	0.852
CCGAGC	1.29	1.16	1.24
CCCGGG	1.56	1.3	1.42
GUGCGC	0.961	0.907	0.975
GGUCUU	0.91	0.864	0.932
ACUUGA	1.42	1.46	1.34
UUGUCA	0.891	0.887	0.9
GGAUAC	1.01	0.991	0.995
AUUCUG	1.19	1.22	1.1
UUUGAC	1.17	1.15	1.12
GAAUGA	1.47	1.55	1.36
ACACCG	1.17	1.12	1.15
CAAUGG	1.03	1.03	1.06
CCCGCU	1.09	0.999	1.04
CGGAUG	1.03	0.978	1.02
CUUGAA	1.1	1.09	1.1
AAAUGA	1.42	1.6	1.38
CGUGAA	0.992	1.03	1.05
AUUCUU	1.04	1.06	1.02
UAUGGC	1.09	1.06	0.988
